Compound activity (PubChem BioAssay)
KB-3-1 cytotox – qHTS assay for MDR1-selective chemotherapeutics: Primary screen using the parental adenocarcinoma cell KB-3-1. KB-3-1 viability, CellTiter-Glo ATP luminescence, 72 h. Potency, µM (top dose mostly 46.1 µM), actives largely listed as cytotoxic. 1.4% of 400,000 active; also: potency is read from the fitted curve at half-maximal effect; nearly all actives have a fitted effect of over 60% in size
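Multi-concentration cytotoxicity screen in KB-3-1 cells grown in DMEM lacking phenol red with 10% FBS. After 72 h at 37 °C with compound, ATP-dependent luminescence was recorded.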
Nrf2 inh – Nrf2 qHTS screen for inhibitors; A549 ARE-Fluc reporter, luciferase luminescence, 18-24 h; Potency, µM (doses to about 46 µM), for inactives: at the top dose activity change, negative = inhibition, hits mostly inhibitors; 2.1% of 360,000 active; also: potency is read from the fitted curve at half-maximal effect; nearly all actives have a fitted effect of over 60% in size
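Cells were seeded and rested 2 h, then exposed to compounds for 18-24 h. CellTiter-Fluor was read first as a viability measure. BugLite was added 15 min before the final luminescent read of ARE-luciferase activity in A549 cells.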
PI4K2A inh – qHTS for small molecular inhibitors of PI4K2A. purified PI4K2A, ADP-Glo luminescence, 1 h; hits give low values. activity change, negative = inhibition, % at 76.9 µM. 0.13% of 420,000 active; in the data active = activity change below about -50%; inconclusive = mostly about -30% to -49%;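 also: -100% = wells without enzyme as full effect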
Target sequence (Q9BTU6 whole entry, looked up): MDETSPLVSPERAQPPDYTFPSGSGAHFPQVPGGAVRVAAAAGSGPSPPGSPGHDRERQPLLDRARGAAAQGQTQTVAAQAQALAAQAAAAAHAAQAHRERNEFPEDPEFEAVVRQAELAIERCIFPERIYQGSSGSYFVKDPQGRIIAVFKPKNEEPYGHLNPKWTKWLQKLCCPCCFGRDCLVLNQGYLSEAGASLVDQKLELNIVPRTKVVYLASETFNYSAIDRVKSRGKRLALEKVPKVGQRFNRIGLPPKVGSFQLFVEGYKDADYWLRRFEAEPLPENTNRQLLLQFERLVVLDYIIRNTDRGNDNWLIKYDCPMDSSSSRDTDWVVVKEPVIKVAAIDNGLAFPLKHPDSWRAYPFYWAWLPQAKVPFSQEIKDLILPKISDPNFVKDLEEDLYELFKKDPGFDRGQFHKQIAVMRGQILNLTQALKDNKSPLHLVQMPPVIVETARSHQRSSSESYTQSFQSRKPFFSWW
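PI4K2A activity was measured by ADP-Glo luminescence: enzyme (4 ug/mL stock) and phosphatidylinositol (1.2 mM stock) in Tris pH 7.5/MgCl2/EGTA/Triton X-100 buffer were reacted with ATP (300 microM stock) for one hour at ambient temperature.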
A549 viability – Nrf2 qHTS screen for inhibitors: counterscreen for cytotoxicity; A549 ARE-Fluc cells, CellTiter-Fluor viability, 18-24 h; Potency, µM (series often up to 46 µM), inactives show at the top dose activity change, negative = cytotoxicity, most hits filed as inhibitors; 0.16% of 390,000 active; also: potency is read from the fitted curve at half-maximal effect
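A549 ARE-Fluc cells in 5% FBS OPTI-MEM, 5000 cells/well, rested 2 h then exposed to compounds in concentration-response for 18-24 h at 37 °C. Viability by CellTiter-Fluor fluorescence (Ex 405/Em 525) after 30 min; luciferase luminescence (BugLite, 15 min, RT) read afterwards.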
KB-V1 MDR tox – qHTS assay for MDR1-selective chemotherapeutics: Primary screen using the drug-selected MDR subline cells KB-V1; KB-V1 MDR cells viability, CellTiter-Glo, 72 h; Potency, µM (series often up to 46.1 µM), actives largely listed as cytotoxic; 3.4% of 400,000 active; AID 1347076, 2019; also: potency is read from the fitted curve at half-maximal effect; nearly all actives have a fitted effect of over 60% in size
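Luminescent ATP read-out (CellTiter-Glo, 10 min) measures survival of drug-selected KB-V1 MDR cells after 72 h, 37 degrees C compound exposure. Medium: phenol-red-free DMEM, 10% FBS. Values from fitted concentration-response curves.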
Giardia kill – Small Molecules that selectively kill Giardia lamblia: qHTS; Giardia lamblia trophozoite viability; activity change, % at 7.66 µM, hits read low; 0.15% of 340,000 active; in the data active = activity change below about -80%; inconclusive = between about -30% and that limit;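 also: parasites exposed to compound for two days anaerobically before the ATP read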
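Luminescence from cellular ATP indicates surviving trophozoites (100 cells/well) following 48 hrs anaerobic compound treatment at 37 deg C; signal develops 15-30 min at room temperature.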
* marks the source's active call; other numbers are inactive results; i = inactive; ? = inconclusive; . = no result shown. This is a sample that favours compounds with a hit; in the whole collection about 5.7% have one here. Unless noted, calls follow the shape of the dose curve; as a rule, active = well fitted curve in the direction sought with a large enough effect; inconclusive = small, poorly fitted or top-dose-only effect, or another doubt; inactive = no such curve, though single readings can be large; an effect the other way counts as inactive or inconclusive. Unless noted, % is scaled to controls: 0 for no effect and ±100 for the full control effect.

SMILES | KB-3-1 cytotox | Nrf2 inh | PI4K2A inh | A549 viability | KB-V1 MDR tox | Giardia kill
CC1CCC(C(C)C)C(OCC(O)CNC(C)c2ccccc2)C1 (centres undefined) | ? | ? | -10 | ? | 21µM* | 1
Nc1nc(NCc2ccc(Cl)cc2)c2[nH]cnc2n1 | i | 5% | . | 14% | i | -5
COc1ccccc1OCCCCCc1c(C)n[nH]c1C | ? | ? | -2 | -13% | 4.6µM* | -3
CCCOc1ccc(NC(=O)C2CC(=O)N/C(=N/N=C(C)/C=C/c3ccc(N(C)C)cc3)S2)cc1 (centres undefined) | ? | ? | 4 | ? | 16µM* | 7
COC(=O)c1[nH]c2c(c1C)C(=O)CC(c1ccc(OC)cc1)C2 (centres undefined) | i | -21% | 0 | -7% | i | ?
COc1ccc(C2C=C(c3ccc(Br)cc3)Nc3nnnn32)c(OC)c1 (centres undefined) | . | 15µM* | 6 | -5% | . | 16
COc1ccc(/C=N/NC(=O)CCn2cnc(-c3ccccc3)c2-c2ccccc2)cc1 | 5.2µM* | ? | 0 | ? | i | -2
O=S(=O)(c1ccc(F)cc1)N1CCN(c2nc(-c3cccs3)nc3ccccc23)CC1 | i | ? | . | -4% | i | 12
O=C(CSc1nc(-c2ccccc2)c(-c2ccccc2)[nH]1)N1CCN(S(=O)(=O)c2ccccc2)CC1 | ? | 16µM* | -1 | -27% | i | 1
CS(=O)(=O)c1ccc(C(=O)Nc2ccc(N3CCCC3)cc2)c(Cl)c1 | i | 1% | 5 | 1% | i | -7
CCC(=O)OCCNc1cc(Sc2nc3ccccc3[nH]2)c2nonc2c1[N+](=O)[O-] | 23µM* | 2% | -9 | -19% | i | -6
CC(=O)OCC(=O)[C@@]1(O)CC[C@H]2[C@@H]3CCC4=CC(=O)C=C[C@]4(C)[C@H]3C(=O)C[C@@]21C | i | ? | 0 | 0% | i | 25
COC(=O)C1=C(C)NC2=C(C(=O)CC(c3cccs3)C2)C1c1ccsc1 (centres undefined) | ? | -21% | -4 | -4% | 7.3µM* | 11
Cc1ccccc1C(=O)N/N=C/c1ccsc1C | i | 20% | -4 | 9% | i | -6
Cc1ccc(S(=O)(=O)N2CCOCC2)cc1C(=O)Nc1ccc(N2CCCCCC2)cc1 | 3.7µM* | 21µM* | -5 | -20% | ? | 20
CCc1ccc(/C=N/n2c(C)cc(C)c(C#N)c2=O)cc1 | i | 9% | 0 | 5% | 9.2µM* | -2
Cc1ccccc1NC(=S)Nc1cccc2cnccc12 | i | ? | -23 | -4% | ? | -3
CCOC(=O)c1c(NC(=O)C2CCCO2)sc2c1CCC2 (centres undefined) | i | -3% | -7 | 2% | i | -4
COc1ccc(CCNC(=O)[C@H](C)N2C(=O)N3CCc4c([nH]c5ccccc45)[C@@]3(C)C2=O)cc1OC | ? | 16µM* | 4 | -18% | ? | 3
CCOc1ccc(C(=O)N2CCC(c3ccncc3)CC2)cc1 | ? | . | 0 | -17% | i | .
O=S(=O)(c1ccc(F)cc1)N1CCCC(c2nc(-c3ccc(F)cc3)no2)C1 (centres undefined) | i | ? | 0 | -1% | i | 14
O=C(Nc1ccc2c(c1)OCCO2)N1CCN(c2ccc(F)cc2)CC1 | ? | ? | -1 | 0% | 21µM* | 14
COc1cccc(-c2cn3c(n2)sc2cc(C(=O)NCc4ccccc4F)ccc23)c1 | . | ? | 6 | -1% | . | .
CCCCCCCCN1C(=O)[C@@H](CC(=O)N2CCN(C(=O)c3ccco3)CC2)C[C@@]2(C(=O)OC)C1=C[C@H](C(C)C)O[C@@H]2C1CC1 | . | . | 5 | . | . | .
CCc1ccc(NC(=O)N(Cc2ccco2)C(C)c2cccs2)cc1 (centres undefined) | ? | . | 1 | -20% | 21µM* | 18
SMILES | KB-3-1 cytotox | Nrf2 inh | PI4K2A inh | A549 viability | KB-V1 MDR tox | Giardia kill
Cc1cccc(Cn2nnc3c2C(=O)c2ccccc2C3=O)c1 | ? | 21µM* | 3 | ? | 6.3µM* | ?
CC(C)Sc1nc(N2CCOCC2)c2c3c(sc2n1)COC(C)(C)C3 | i | 15µM* | -3 | . | ? | 10
Cc1ccccc1S(=O)(=O)Cc1ccc(C(=O)N2CC(C)CC(C)C2)o1 (centres undefined) | i | 9% | -1 | 2% | i | 3
O=[N+]([O-])c1cc(O)c2ncccc2c1 | ? | -7% | -28 | 0% | 18µM* | 1
CN1CC2(Cc3cc([N+](=O)[O-])ccc31)C(=O)OC(C)(C)OC2=O | ? | ? | . | -13% | ? | -9
S=C(Nc1ccc(Cl)c(Cl)c1)N1CCN(c2ccccn2)CC1 | i | 6% | -2 | 0% | i | -2
CC(Oc1cccnc1[N+](=O)[O-])C(=O)Nc1ccc(F)cc1 (centres undefined) | i | 5% | 3 | 2% | i | ?
COc1ccc(/C=N/NC(=O)COc2ccccc2-c2ccccc2)cc1 | 1.2µM* | ? | -1 | ? | 0.82µM* | 29
CN(C)CCCOC1(Cc2ccccc2)CCCCCC1 | . | . | 3 | . | . | .
O=C(C1CCN(Cc2cc(Cl)ccc2O)CC1)N1CCN(Cc2ccccc2)CC1 | ? | 2% | 4 | 5% | 10µM* | -7
Cc1nnc(SCCn2c(Br)nc3c2c(=O)n(C)c(=O)n3C)s1 | i | 0% | -7 | 2% | ? | 5
